Results: PubChem BioAssay AID1159580 (chemical genetic matrix, 2015)
“And” between values parts separate entries of the source, which are not always exact repeats. Equal entries are not always repeated. Out of some 5,500 compounds screened, about 2,000 (36%) were called active. Roughly 18% stayed inconclusive and do not appear here. Cut-off read from the data, not from the text of the source: active = normalized growth mostly below about 0.91 (no sharp cut-off); inconclusive = no clear call, values can overlap the other calls; inactive = mostly above about 0.92. This is one part of the list.

Assay: chemical genetic growth profiling, strain panel (AID 1159580);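 note: tested at 20 µM; growth read once vehicle control cultures reached saturation at 30 °C; 1 = growth at the plate median or of vehicle wells; lower values mean less growth of the strain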
Conditions: S. cerevisiae deletion strains, growth OD

Measured: normalized growth

C[n+]1c2cc(N)ccc2cc2ccc(N)cc21
0.724 (active) and 0.882 (inactive): locus YHR030C, strain SLT2, stronger effect = lower value
inactive: locus YBR021W, strain FUR4, stronger effect = lower value 1.11 | locus YBR171W, strain sec66, stronger effect = lower value 0.934 | locus YDL185W, strain tfp1, stronger effect = lower value 0.938 | locus YER110C, stronger effect = lower value 0.961 | locus YER155C, strain BEM2, stronger effect = lower value 0.935 | locus YGL078C, strain dbp3, stronger effect = lower value 0.937 | locus YGL167C, strain pmr1, stronger effect = lower value 0.938 | locus YHR094C, strain hxt1, stronger effect = lower value 0.939 | locus YIL125W, strain kgd1, stronger effect = lower value 0.945 | locus YJR066W, strain TOR1, stronger effect = lower value 0.849
active: locus YAL013W, strain DEP1, stronger effect = lower value 0.748 | locus YAL021C, strain ccr4, stronger effect = lower value 0.335 | locus YAL026C, strain drs2, stronger effect = lower value 0.586 | locus YAL030W, strain snc1, stronger effect = lower value 0.505 | locus YBL061C, strain skt5, stronger effect = lower value 0.616 | locus YBR009C, strain hhf1, stronger effect = lower value 0.356 | locus YBR023C, strain chs3, stronger effect = lower value 0.666 | locus YBR229C, strain ROT2, stronger effect = lower value 0.888 | locus YBR231C, strain swc5, stronger effect = lower value 0.359 | locus YBR279W, strain paf1, stronger effect = lower value 0.701 | locus YCL011C, strain gbp2, stronger effect = lower value 0.438 | locus YCL016C, strain dcc1, stronger effect = lower value 0.331 | locus YCL029C, strain bik1, stronger effect = lower value 0.67 | locus YCL069W, strain vba3, stronger effect = lower value 0.588 | locus YCR088W, strain abp1, stronger effect = lower value 0.55 | locus YDL005C, strain med2, stronger effect = lower value 0.572 | locus YDL035C, strain GPR1, stronger effect = lower value 0.72 | locus YDL040C, strain nat1, stronger effect = lower value 0.718 | locus YDL074C, strain BRE1, stronger effect = lower value 0.575 | locus YDL101C, strain DUN1, stronger effect = lower value 0.761 | locus YDL134C, strain PPH21, stronger effect = lower value 0.726 | locus YDL192W, strain arf1, stronger effect = lower value 0.844 | locus YDR001C, strain nth1, stronger effect = lower value 0.74 | locus YDR069C, strain doa4, stronger effect = lower value 0.591 | locus YDR101C, strain arx1, stronger effect = lower value 0.81 | locus YDR137W, strain rgp1, stronger effect = lower value 0.616 | locus YDR150W, strain NUM1, stronger effect = lower value 0.831 | locus YDR159W, strain sac3, stronger effect = lower value 0.77 | locus YDR162C, strain NBP2, stronger effect = lower value 0.723 | locus YDR195W, strain ref2 1.22 [resistant] | locus YDR297W, strain sur2, stronger effect = lower value 0.652 | locus YDR318W, strain mcm21, stronger effect = lower value 0.834 | locus YDR334W, strain swr1, stronger effect = lower value 0.412 | locus YDR335W, strain msn5, stronger effect = lower value 0.499 | locus YDR388W, stronger effect = lower value 0.722 | locus YDR392W, strain spt3, stronger effect = lower value 0.352 | locus YDR502C, strain sam2, stronger effect = lower value 0.793 | locus YEL003W, strain gim4, stronger effect = lower value 0.491 | locus YEL037C, strain rad23, stronger effect = lower value 0.437 | locus YEL061C, strain CIN8 (second series), stronger effect = lower value 0.652 | locus YEL061C, strain CIN8, stronger effect = lower value 0.851 | locus YER015W, strain faa2, stronger effect = lower value 0.498 | locus YER016W, strain bim1, stronger effect = lower value 0.479 | locus YER111C, strain swi4, stronger effect = lower value 0.633 | locus YER155C, strain BEM2 (second series), stronger effect = lower value 0.272 | locus YER167W, strain BCK2, stronger effect = lower value 0.754 | locus YFR010W, strain ubp6, stronger effect = lower value 0.536 | locus YGL086W, strain mad1, stronger effect = lower value 0.778 | locus YGL173C, strain kem1, stronger effect = lower value 0.481 | locus YGL227W, strain vid30, stronger effect = lower value 0.671 | locus YGL240W, strain doc1, stronger effect = lower value 0.63 | locus YGL248W, strain PDE1, stronger effect = lower value 0.758 | locus YGL253W, strain hxk2, stronger effect = lower value 0.425 | locus YGR078C, strain PAC10, stronger effect = lower value 0.722 | locus YGR135W, strain pre9, stronger effect = lower value 0.777 | locus YGR229C, strain SMI1, stronger effect = lower value 0.704 | locus YGR252W, strain gcn5, stronger effect = lower value 0.531 | locus YHR013C, strain ard1, stronger effect = lower value 0.397 | locus YHR027C, strain rpn1, stronger effect = lower value 0.546 | locus YHR079C, strain IRE1 (second series), stronger effect = lower value 0.779 | locus YHR079C, strain IRE1, stronger effect = lower value 0.841 | locus YHR129C, strain ARP1, stronger effect = lower value 0.897 | locus YHR142W, strain chs7, stronger effect = lower value 0.44 | locus YHR200W, strain rpn10, stronger effect = lower value 0.682 | locus YIL066C, strain RNR3, stronger effect = lower value 0.792 | locus YIL073C, strain SPO22, stronger effect = lower value 0.534 | locus YIR030C, strain dcg1, stronger effect = lower value 0.859 | locus YJL092W, strain hpr5, stronger effect = lower value 0.253 | locus YJL095W, strain BCK1 (second series), stronger effect = lower value 0.487 | locus YJL095W, strain BCK1, stronger effect = lower value 0.486 and 0.879 | locus YJL115W, strain asf1, stronger effect = lower value 0.369 | locus YJL129C, strain trk1, stronger effect = lower value 0.773 | locus YJL134W, strain LCB3, stronger effect = lower value 0.912 | locus YJL154C, strain vps35, stronger effect = lower value 0.808 | locus YJL164C, strain tpk1, stronger effect = lower value 0.417 | locus YJL166W, strain qcr8, stronger effect = lower value 0.392 | locus YJL168C, strain set2, stronger effect = lower value 0.91 | locus YJL187C, strain SWE1 (second series), stronger effect = lower value 0.708 | locus YJR043C, strain POL32, stronger effect = lower value 0.703 | locus YJR075W, strain HOC1, stronger effect = lower value 0.566
